PfM18AAP inh = PfM18AAP inhibitors, malaria aminopeptidase, primary screen, biochemical, QFRET, recombinant enzyme. M18 aspartyl aminopeptidase (Plasmodium falciparum 3D7). H-Glu-NHMec fluorogenic cleavage. inhibition, % at 7.35 µM. 290,000 tested, 1.2% active;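 active = inhibition above the campaign mean inhibition over all tested compounds plus 3 SD, cut at about 28% in these data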;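 also: 0% = plate median of test compound wells and 100% = 2 mM ZnCl2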
CR mimetic SO = reduction of superoxide in aged yeast, primary screen, HTS | S. cerevisiae aged cells, superoxide DHE fluorescence; active compounds read low | superoxide response (% of plate mean), % at 10 µM | 330,000 tested, 0.18% active | AID 2690, 2010;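 active = superoxide response under a set limit, about three screen SD below normal, cut at about 65% in these data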;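 also: yeast aged for seven days with compound at 30 °C before DHE staining; 100% = average MFI of all compound-treated wells on the plate with controls excluded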
A3A deaminase = APOBEC3A ssDNA deaminase inhibitors, primary screen, selectivity assay for APOBEC3G inhibitor project, biochemical, FAM/TAMRA oligo cleavage fluorescence | DNA dC->dU-editing enzyme APOBEC-3A (Homo sapiens), P31941 | recombinant A3A, FAM/TAMRA ssDNA deamination fluorescence | inhibition, % at 20 µM | 330,000 tested, 0.41% active | AID 493011, 2011;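 active = at least 40% inhibition at 20 µM here, with at most 30% in a related deaminase screen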;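 also: plate controls were A3A with DMSO for no effect and wells lacking A3A enzyme for full effect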
A3G deaminase = APOBEC3G DNA deaminase inhibitors, primary screen, biochemical, fluorescence, single-stranded DNA substrate, uHTS; DNA dC->dU-editing enzyme APOBEC-3G (Homo sapiens), Q9HC16; recombinant A3G, ssDNA deamination FAM/TAMRA fluorescence; inhibition, % at 20 µM; 330,000 tested, 0.28% active; AID 493012, 2011;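 active = inhibition of at least 40% at 20 µM, with no more than 30% in the related APOBEC3A deaminase screen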;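 also: plate controls were DMSO wells with A3G for no effect and wells lacking A3G enzyme for full effect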
Target sequence (Q9HC16 whole entry, looked up): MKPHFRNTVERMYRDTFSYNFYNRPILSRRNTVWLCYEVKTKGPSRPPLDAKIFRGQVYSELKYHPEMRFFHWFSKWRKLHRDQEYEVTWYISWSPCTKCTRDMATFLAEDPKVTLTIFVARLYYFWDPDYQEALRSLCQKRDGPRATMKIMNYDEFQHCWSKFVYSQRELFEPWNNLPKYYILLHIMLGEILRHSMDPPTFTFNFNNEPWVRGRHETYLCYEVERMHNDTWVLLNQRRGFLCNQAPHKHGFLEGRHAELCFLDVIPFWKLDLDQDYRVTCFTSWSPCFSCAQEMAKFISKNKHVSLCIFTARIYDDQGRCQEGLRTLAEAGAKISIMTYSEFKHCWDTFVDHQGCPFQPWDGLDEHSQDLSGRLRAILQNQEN
PfGluPho inh = PfG6PD enzyme inhibitors, primary screen, biochemical, fluorescence intensity, uHTS; PfGluPho enzyme, NADPH resazurin-diaphorase fluorescence; inhibition, % at 20 µM; 350,000 tested, 0.78% active; AID 504690, 2011;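 active = inhibition reaching at least a set limit at 20 µM in the primary screen, cut at about 59% in these data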;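 also: 0% = DMSO wells with substrate and 100% = DMSO wells lacking glucose-6-phosphate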
A3G conf = APOBEC3G deaminase inhibitor retest, confirmation, biochemical, fluorescence, single-stranded DNA substrate, single concentration. AID 493152, 2011. recombinant A3G ssDNA deaminase, UDG/FAM-TAMRA fluorescence. 890 tested, 72% active. shares compounds with A3G deaminase. inhibition, % at 20 µM;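 active = inhibition reaching a set limit in any replicate at 20 µM, the limit being 80% of the first screen's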
UDG ctr A3G = E. coli UDG inhibitors, confirmation, counter-screen for APOBEC3G inhibitor project, biochemical, single concentration, fluorescence, FAM/TAMRA oligo. inhibition, % at 20 µM. shares compounds with A3G deaminase. UDG counterscreen. 710 tested, under 10 active;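 active = compounds giving 40% or more inhibition at 20 µM in any one of the three replicates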;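 also: plate controls were DMSO wells with UDG and oligo for no effect and DMSO wells lacking both for full effect; inhibitors lower the FAM signal released by uracil excision and alkaline cleavage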
Target sequence (P12295 whole entry, looked up): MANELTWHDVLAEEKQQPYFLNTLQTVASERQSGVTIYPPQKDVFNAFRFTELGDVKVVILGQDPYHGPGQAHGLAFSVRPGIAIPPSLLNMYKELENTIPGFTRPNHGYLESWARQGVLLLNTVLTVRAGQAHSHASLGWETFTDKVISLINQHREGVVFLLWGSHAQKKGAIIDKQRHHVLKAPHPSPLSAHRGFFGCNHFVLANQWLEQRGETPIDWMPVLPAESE
* marks the source's active call; other numbers are inactive results; i = inactive; x = no result shown; + = active, no number. Shown are actives, neighbours in structure and some others; about 2.4% of the full set was active somewhere.

SMILES	PfM18AAP inh	CR mimetic SO	A3A deaminase	A3G deaminase	PfGluPho inh	A3G conf	UDG ctr A3G
NS(=O)(=O)c1ccc(CNC(=O)c2cc(-c3cccnc3)nc3ccc(Br)cc23)cc1	-2	99	-5	-6	10	x	x
O=S1OC(c2ccccc2)c2cc(Cl)ccc21 (stereo unspecified)	x	88	5	41*	30	4	x
C=C(C)C(=O)Nc1cccc(C2=NOC3(C2)C[C@H](C(N)=O)N(C(=O)COc2ccc(Cl)cc2)C3)c1 (stereo partly specified)	x	102	23	88*	24	91*	-3
Cc1nn(C(C)C(=O)NCCCc2ccccc2)c(=O)c2nn(-c3ccccc3)c(C)c12 (stereo unspecified)	-3	125	-6	-4	5	x	x
NNC(=O)Nc1cccc(C(F)(F)F)c1	2	93	3	57*	-6	-2	x
S=c1[nH]nc(-c2cccnc2)n1/N=C/c1ccccc1	20	103	-3	44*	7	80*	-3
CC12CCC(=O)CC1CCC1C2CCC2(C)C1CCC2(O)C(=O)CO (stereo unspecified)	x	x	x	x	-7	x	x
Cc1ccc(C(=O)CSc2ccc(-c3ccccc3)nn2)cc1	-10	116	-3	74*	13	16	-1
Cc1ccc(/C=N/n2c(-c3ccncc3)n[nH]c2=S)o1	22	100	-4	47*	28	90*	-3
Clc1ccccc1-c1nn2c(-c3ccncc3)nnc2s1	-1	102	1	49*	51	25*	-1
CCCOc1ccc(/C=C/C(=O)N2CCN(C(=O)c3ccco3)CC2)cc1OC	x	x	x	x	2	x	x
CCc1cc2cc(C)cc(C)c2[nH]c1=S	5	88	2	49*	45	+	-3
Cc1cc(-c2n[nH]c(=S)n2/N=C/c2sccc2C)n[nH]1	16	97	-4	57*	45	86*	17
Cc1ccc(C)c(NC(=O)CN(C)C(=O)c2ccc(-n3cncn3)c([N+](=O)[O-])c2)c1	x	102	-4	69*	-2	-8	-1
COc1cc(S(=O)(=O)Nc2cccc(C)c2)ccc1N=Cc1c(C)[nH]n(-c2ccccc2)c1=O	0	108	1	55*	x	-2	x
CC(C)(C)N(Cc1ccccc1)C(=O)COC(=O)CSc1ccc([N+](=O)[O-])cc1	x	92	-1	-6	27	x	x
O=C(Oc1ccc(C(=S)N2CCOCC2)cc1Br)c1cc(Cl)ccc1Cl	5	129	-5	-5	-6	x	x
O=C(Nc1nc2c(s1)CCc1ccccc1-2)c1cccs1	-13	94	-2	-5	24	x	x
COc1ccc(CN2CCC[C@]3(N[C@H](c4ccc(OC)cc4)[C@@H]4C(=O)N(C)C(=O)[C@@H]43)C2=O)cc1	x	x	x	x	3	x	x
Cc1ccc(/C=N/n2c(-c3ccncc3)n[nH]c2=S)s1	6	105	-6	49*	31	82*	-4
C=C1CCN(C(CC(C)C)C(=O)OC)S(=O)(=O)c2ccccc21 (stereo unspecified)	x	79	-1	-8	0	x	x
CC(=O)C(Sc1nc(N(C)C)nc(N(C)C)n1)C(=O)Nc1ccccc1 (stereo unspecified)	8	104	-1	-4	3	x	x
COc1ccccc1CNS(=O)(=O)c1cc2c3c(c1)CCN3C(=O)CC2	x	102	-1	-4	0	x	x
C=C(C)C(=O)Nc1cccc(C2=NOC3(C2)C[C@@H](C(N)=O)N(C(=O)/C=C/CC)C3)c1 (stereo partly specified)	x	92	11	91*	8	93*	-2
COc1ccccc1/C=C/C=N/NC(=O)c1cc(-c2ccco2)[nH]n1	8	77	26	64*	30	21*	-3
SMILES	PfM18AAP inh	CR mimetic SO	A3A deaminase	A3G deaminase	PfGluPho inh	A3G conf	UDG ctr A3G
O=C(Nc1nnc(-c2ccco2)o1)c1ccc(S(=O)(=O)N2CCCCC2)cc1	x	x	x	x	-28	x	x
CCOC(=O)Nc1sc2c(c1C(=O)OCC)CCC2	-8	112	-4	-1	4	x	x
Cc1ccc(C)c(C(=O)COC(=O)Cn2c(C)csc2=O)c1	-1	98	-2	-2	-10	x	x
COP(=O)(OC)C(Nc1ccc(C)cc1)c1ccc(Br)cc1 (stereo unspecified)	x	x	x	x	4	x	x
Fc1cccc(Cl)c1/C=N/n1c(-c2cccnc2)n[nH]c1=S	-2	104	-3	46*	40	76*	-5
COc1ccccc1NNC(=O)C(O)(c1ccccc1)c1ccccc1	-39	103	1	56*	0	-2	x
CS(=O)(=O)Nc1ccccc1C(=O)N1CCCC1	-1	92	0	-6	11	x	x
O=C(CC(c1ccc(F)cc1)c1ccco1)Nc1nccs1 (stereo unspecified)	4	99	2	53*	9	0	x
O=C(O)c1ccc(/C=N/n2cc(-c3ccccc3)[nH]c2=S)cc1	48*	81	-5	58*	56	80*	-4
CC(C)(C)S(=O)(=O)Cc1nc(-c2ccc(Cl)c(Cl)c2)cs1	3	92	7	67*	12	-1	x
COc1ccc(-c2cn(Cc3ccc(C(=O)NCc4ccc(C)cc4)cc3)c(C(C)N)n2)cc1 (stereo unspecified)	x	100	-3	-4	-2	x	x
O=C(NC1CCCC1)c1cc(-c2cccc(Cl)c2)on1	-5	94	-2	-7	29	x	x
CCOC(=O)CN1C(=O)C(=O)N(Cc2ccccc2F)C1=O	-1	110	-4	-15	-2	x	x
CCOC(=O)N1CCN(c2ccc(S(=O)(=O)N3CCC(C)CC3)cc2[N+](=O)[O-])CC1	x	126	0	-4	0	x	x
Fc1cccc(-c2n[nH]c(=S)n2-c2ccccc2)c1	9	99	-4	41*	11	86*	-2
COc1ccc(S(=O)(=O)n2nc(OC(=O)c3cccs3)cc2N)cc1	-13	88	6	54*	12	5	x
